Assay outcomes (PubChem BioAssay)
Hits are enriched below; roughly 1.8% of the tested compounds scored in any of these assays.
HEK293 tox: qHTS of GLP-1 Receptor Inverse Agonists: Cytotox Screen; HEK293 cAMP-luciferase reporter cells, luminescence, 24 h; Potency, µM (series often up to 38.3 µM), inactives show at the top dose activity change, negative = inhibition, most hits filed as inhibitors; hit rate 0.13% among 410,000;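 note: loss of luciferase light is scored as toxicity; % is set by controls: 0 for no effect and ±100 for the full control effect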
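Step one: seed cells (200 cells/uL, DMEM with 10% Nu serum, 1% pen-strep). Step two: 12-hour incubation at 37 deg C. Step three: pin 23 nL compound, incubate 24 hr. Step four: add luciferase reagent, read luminescence 12 min later.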
Tb PFK block: qHTS Assay to Find Inhibitors of T. brucei phosphofructokinase; Potency, µM (titrated, usually from 57.5 µM), for inactives: at the top dose activity, negative = inhibition, hits mostly inhibitors; T. brucei PFK, ADP-Glo luminescence; hit rate 0.17% among 330,000;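 note: 0% = uninhibited 1x PFK enzyme wells and -100% = no-enzyme wells; nearly all actives have a fitted effect of over 60% in size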
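Compounds were pin-transferred as a titration series up to 57 uM into substrate buffer (0.5 mM F6P, 0.1 mM ATP, pH 8.0), then 1.25 nM PFK was added and reactions ran 45 min before ADP-Glo detection.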
Tb PGK inh: qHTS Assay to Find Inhibitors of Phosphoglycerate Kinase; Phosphoglycerate kinase, glycosomal (Trypanosoma brucei brucei), P07378; PGK/GAPDH coupled, Kinase-Glo luminescence, 60 min; Potency, µM (doses to about 57.5 µM), for inactives: top-dose activity change, negative = inhibition, usual class: inhibitors; hit rate 0.043% among 380,000; AID 602233, 2012; note: % is set by controls: 0 for no effect and ±100 for the full control effect; nearly all actives have a fitted effect of over 60% in size
Target sequence (P07378 whole entry, looked up): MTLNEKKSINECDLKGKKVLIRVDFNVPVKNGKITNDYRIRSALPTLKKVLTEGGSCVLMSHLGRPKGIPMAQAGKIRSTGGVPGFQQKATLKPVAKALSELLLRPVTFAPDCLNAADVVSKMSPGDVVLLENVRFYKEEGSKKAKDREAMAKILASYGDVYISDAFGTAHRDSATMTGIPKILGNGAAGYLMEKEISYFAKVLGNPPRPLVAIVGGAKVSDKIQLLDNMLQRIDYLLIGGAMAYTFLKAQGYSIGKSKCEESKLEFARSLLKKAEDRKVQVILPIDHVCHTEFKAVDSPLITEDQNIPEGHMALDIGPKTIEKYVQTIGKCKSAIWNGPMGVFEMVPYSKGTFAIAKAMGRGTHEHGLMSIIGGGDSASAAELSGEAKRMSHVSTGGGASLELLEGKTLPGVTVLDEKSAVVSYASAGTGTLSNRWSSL
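Recombinant glycosomal PGK reaction used 1,3-bisphosphoglycerate generated in-well by GAPDH (100nM final) in 100mM TEA pH 7.6, 5mM MgCl2, 0.01% Tween-20. After 60 minutes at room temperature, ATP was read by Kinase-Glo Plus luminescence end-point.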
GLP1R inv ag: qHTS of GLP-1 Receptor Inverse Agonists (Inhibition Mode); Glucagon-like peptide 1 receptor (Homo sapiens), P43220; HEK293 GLP-1R CRE-luciferase, luminescence, 24 h; GLP-1R form is constitutively active; Potency, µM (titrated, usually from 38.3 µM), without a hit: at the highest dose activity change, negative = inhibition, actives largely listed as inhibitors; hit rate 1.6% among 410,000; AID 624417, 2012; note: % is set by controls: 0 for no effect and ±100 for the full control effect; nearly all actives have a fitted effect of over 55% in size
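Constitutively active GLP-1R drives a cAMP-responsive luciferase in stably transfected HEK293 cells; test compounds are added after overnight (12 h) attachment and left 24 hr, and signal loss in luminescence marks inhibition.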
GLP-1R agonist: qHTS of GLP-1 Receptor Agonists | Glucagon-like peptide 1 receptor (Homo sapiens), P43220 | HEK293 GLP-1R CRE-luciferase, luminescence, 4-6 h; cells express a hypersensitive GLP-1R form | Potency, µM (doses to about 45.6 µM), for the others: top-dose activation, actives largely listed as activators | hit rate 0.007% among 380,000 | AID 624172, 2012; note: % of control where 0% means no effect
Pin1 inhibitor: qHTS Assay to Find Inhibitors of Pin1. Potency, µM (series often up to 115 µM), without a hit: at the highest dose activity, negative = inhibition, usual class: inhibitors. Peptidyl-prolyl cis-trans isomerase NIMA-interacting 1 (Homo sapiens), Q13526. hit rate 0.009% among 390,000. AID 504891, 2011. Pin1 FP peptide displacement, HiFluor488, 10 min; active = well fitted inhibition curve with a large enough effect in the polarisation, with a control signal flat, not every such curve was filed as active; inconclusive = small, poorly fitted or top-dose-only effect, or effect the other way, or a change in a side signal; inactive = no such curve, though single readings can be large or run the other way; the % refers to the polarisation; note: % is set by controls: 0 for no effect and ±100 for the full control effect
Target sequence (Q13526 whole entry, looked up): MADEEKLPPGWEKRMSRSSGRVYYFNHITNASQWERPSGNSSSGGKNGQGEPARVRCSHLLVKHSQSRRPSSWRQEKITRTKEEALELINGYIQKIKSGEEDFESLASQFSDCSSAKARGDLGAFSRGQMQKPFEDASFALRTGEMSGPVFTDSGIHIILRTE
Starred values were filed as active, the others as inactive; i = inactive; ? = inconclusive; nt = not tested or not shown; [ ] = dose if it differs, or a comment. Unless noted, calls come from the whole dose curve; as a rule, active = well fitted curve in the direction sought with a large enough effect; inconclusive = small, poorly fitted or top-dose-only effect, or another doubt; inactive = no such curve, though single readings can be large; an effect the other way counts as inactive or inconclusive. Potency is the fitted concentration of half-maximal effect.

SMILES	HEK293 tox	Tb PFK block	Tb PGK inh	GLP1R inv ag	GLP-1R agonist	Pin1 inhibitor
COc1ccc(C(=O)N/N=C/c2ccc(OC)c(CN3CCCc4ccccc43)c2)cc1	6%	7%	-1%	10µM*	0%	4%
C#CCN(C)CC/C=C1\c2ccccc2CSc2ccccc21	-3%	2%	-1%	4.5µM*	2%	-3%
Cc1ccc(C(=O)NCC2CCCN2S(=O)(=O)c2ccc(C)cc2)cc1 (stereo not given)	-8%	?	-9%	?	13%	2%
Cc1oc2c(c1C(=O)Nc1ccc(Cl)cc1F)C1=NCCN1C=N2	2%	nt	-1%	8%	nt	-2%
CCOC(=O)c1ccc2[nH]c3c(c2c1)CCCC3C(=O)OCC (stereo not given)	-9%	-4%	4%	5µM*	20%	-3%
Cc1ccc(O)c(N=Nc2ccccc2)n1	-6%	nt	16µM*	-19%	0%	2%
COc1ccc(-n2cc(C(=O)N(CCN(C)C)Cc3ccccc3)c3ccccc3c2=O)cc1	-3%	nt	-2%	-4%	nt	16%
Fc1ccc(Nc2nc(SCc3cccc(F)c3)nc3ccccc23)cc1	-15%	nt	-3%	?	nt	-6%
OCCN1CCN(C2CCC(c3ccc(F)cc3)c3ccc(F)cc32)CC1 (stereo not given)	?	nt	-2%	2µM*	1%	-6%
COc1ccc(CC(=O)NCC(c2cccs2)S(=O)(=O)c2ccc(Cl)cc2)cc1 (stereo not given)	3%	nt	3.2µM*	-9%	nt	nt
O=C(COc1ccc(Br)cc1CNCCc1ccccc1)NCc1ccccc1	?	4%	i	10µM*	3%	-10%
O=C(Nc1ccc(NC(=O)c2ccco2)cc1)c1ccco1	-7%	2%	-3%	20%	-3%	-2%
O=C(NCc1ccccc1Cl)C1CCN(S(=O)(=O)Cc2ccccc2)CC1	-2%	nt	-9%	5%	nt	-4%
O=C(N1Cc2ccc(Nc3nn4c(=O)c5ccccc5nc4s3)cc2C1)C(F)(F)F	nt	nt	nt	nt	nt	7%
COc1ccc(-n2cc(-c3ccccc3)c3c(N4CCOCC4)ncnc32)cc1	-15%	1%	1%	3.5µM*	8%	13%
CCc1ccccc1-n1nnnc1SCC(=O)Nc1ccc(N2CCN(C)CC2)cc1	-8%	-2%	-4%	1.8µM*	7%	-1%
CN1CCN(CCCNC(=O)c2ccc(CSCc3cccc(Cl)c3)o2)CC1	-16%	-17%	-1%	10µM*	22%	1%
Cc1nc(-c2cccc(S(=O)(=O)N3CCC(C(=O)NCc4ccccc4)CC3)c2)no1	-8%	nt	i	-2%	nt	5%
CCOc1ccc(S(=O)(=O)Nc2ccc(Cl)cn2)c(C)c1C	2%	-2%	-9%	11µM*	-14%	0%
Cc1ccc(C)n1-c1cccc(C(=O)O)c1	nt	11µM*	nt	nt	nt	nt
O=S(=O)(c1ccc2c(c1)OCCO2)N1CCN(S(=O)(=O)c2ccc(Br)cc2F)CC1	nt	nt	nt	nt	nt	15%
CCCCCC(=O)N1C[C@@H](n2cc(-c3ccc(F)cc3)nn2)[C@H](O)C[C@@H]1c1ccc(OC)cc1	-11%	nt	-8%	11µM*	1%	nt
NC(=S)N/N=C1/CCSc2ccc3ccccc3c21	2µM*	1%	i	2.2µM*	14%	5%
COc1ccc(-c2nn3c(C4CCCCC4)nnc3s2)cc1OC	-7%	-26%	-5%	0%	2.5µM*	?
CC(C)OCCCNC(=O)c1cn(C)c2ccc(S(=O)(=O)N3CCCCCC3)cc2c1=O	-12%	nt	-9%	10%	nt	-2%
SMILES	HEK293 tox	Tb PFK block	Tb PGK inh	GLP1R inv ag	GLP-1R agonist	Pin1 inhibitor
COc1ccc(Nc2cc(C)c3cc(NC(=O)COc4cccc(C)c4)ccc3n2)cc1	-12%	nt	6%	10µM*	-5%	23%
Cc1cc(Br)c2c(c1)C(O)(N1CCCCC1C)C(=O)N2 (stereo not given)	-8%	4%	4%	11µM*	7%	-5%
COC(=O)c1cc2c(-c3ccccc3)cc3ccccn3c-2c1C(=O)OC	?	-3%	-10%	7.9µM*	14%	?
Cc1ccc(CNC(=O)C2CCCN(S(=O)(=O)c3ccc4c(c3)oc(=O)n4C)C2)cc1 (stereo not given)	-15%	nt	i	-1%	-2%	-4%
CC1CCCCN1C(=O)CSc1nc(C2CC2)nc2ccccc12 (stereo not given)	?	-6%	-2%	7.9µM*	16%	1%
COc1ccc(CC(=O)Nc2ccc3nc(Nc4ccc(OC)cc4)cc(C)c3c2)cc1	-6%	nt	-7%	-23%	-4%	12%
Cc1cccc(-c2ccc3ncnc(NCc4cc(C)cs4)c3c2)c1	nt	-5%	nt	nt	nt	nt
O=C(NNc1cc(Cl)cc(Cl)c1)C1CCC1	-19%	-3%	i	5.6µM*	9%	-3%
Cc1ccc(C(=O)c2cn(CC(=O)NCc3ccccc3Cl)c3nc(C)ccc3c2=O)cc1	-1%	nt	0%	2%	nt	57%
CC(=O)Nc1nonc1-c1nnc(SCc2ccccc2C)n1C	15%	nt	1%	13%	nt	1%
CCN(CC)c1nc2ccccc2c(N)c1-c1ccccc1	-6%	2%	-9%	2.5µM*	-1%	-7%
O=S1(=O)c2ccc(Br)cc2OC(COCc2ccccc2)CN1Cc1ccccc1 (stereo not given)	-6%	1%	-3%	10µM*	11%	0%
CC(C)(C)OC(=O)CC(=O)NNC(=O)c1nc2ccccc2[nH]1	nt	nt	nt	nt	nt	-3%
O=C(CN(Cc1ccco1)C(=O)c1ccc([N+](=O)[O-])cc1)Nc1ccccc1C(F)(F)F	-11%	-3%	-3%	-6%	-6%	-8%
COc1cccc(-c2csc(N3CCN(C(=S)Nc4cccc(Cl)c4)CC3)n2)c1	-7%	-5%	-6%[11.5 µM]	10µM*	-7%	?
